Pf growth 48h – P. falciparum growth inhibition at 48 hours (one generation); P. falciparum luciferase growth in erythrocytes, 48 h; Potency, µM (doses to about 28.7 µM), most hits filed as inhibitors; 5.9% of 310,000 active; AID 504832
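Luciferase-expressing parasites in RBCs, 2% Hct / 0.1% parasitemia final; RPMI 1640 + 0.5% Albumax; 37 C, 5% CO2, one generation; luminescence read-out, lower signal = inhibition.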
CHX counter – counter-screen for Shiga toxin inhibitors: cycloheximide protein synthesis inhibition. cell reporter, cycloheximide protein synthesis inhibition counterscreen. max response, %. 12% of 300,000 active; in the data active = max response mostly above about 13%, no sharp cut-off; inactive = mostly below about 14%; also: read at 38.3 µM for the half of the compounds with a filed dose
Shiga inhibitor – inhibitors of Shiga toxin in Vero cells; Vero cells, Shiga toxin protein synthesis inhibition reporter; inhibition, % at 38.7 µM; 9.2% of 290,000 active; AID 2315; in the data active = inhibition mostly above about 28%, no sharp cut-off; inactive = mostly below about 43%
Pf growth 96h – P. falciparum growth inhibition at 96 hours; 6.9% of 320,000 active; AID 504834; P. falciparum luciferase reporter growth, 96 h; Potency, µM (titrated, usually from 28.7 µM), actives largely listed as inhibitors
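96 h incubation, 37 C, 5% CO2, of luciferase-reporter P. falciparum-infected RBCs (2% hematocrit, 0.05% parasitemia final) with test compounds; endpoint luminescence.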
Hits are given with their value; . = inactive; ? = inconclusive; / = no result shown; + = active, no number; [ ] = remark or other dose. The list is not random: actives were taken first. Their share in the collection is about 21%. Unless noted, calls follow the shape of the dose curve; as a rule, active = well fitted inhibition curve with a large enough effect; inconclusive = small, poorly fitted or top-dose-only effect, or another doubt; inactive = no such curve, though single readings can be large or run the other way.

SMILES	Pf growth 48h	CHX counter	Shiga inhibitor	Pf growth 96h
CC(=O)Nc1ccccc1OCc1nnc(-c2cccs2)o1	.	.	.	.
COc1ccc2[nH]c(=O)c(C(c3nnnn3CC3CCCO3)N3CCCCC3)cc2c1 (stereo not drawn)	.	.	.	.
CSCCC(NS(=O)(=O)/C=C/c1ccccc1)C(=O)O (stereo not drawn)	.	.	.	.
NC(=O)NNc1ccccc1	.	.	.	.
O=C(Nc1nc2ccccc2s1)C1=NN(c2ccccc2)C(=O)CC1	.	20	+	.
C/C(=N\Nc1nc(C)cc(-c2ccccc2)n1)c1cccc(N)c1	?	16	23	?
COc1ccc(CC(C(=O)Nc2cccc(F)c2)c2nn[nH]n2)c(OC)c1 (stereo not drawn)	.	16.8	.	/
COc1ccc(CCN(C)C2CCCN(C(=O)CCC(F)(F)F)C2)cc1OC (stereo not drawn)	.	.	.	?
CC1CCc2nc(NC(=O)CSc3nc4ccccc4o3)sc2C1 (stereo not drawn)	.	52.2	85.3	/
CC1=NNC(=O)c2ccccc2O1	.	.	.	.
O=C(CN1CC[n+]2c(-c3cccs3)csc21)c1ccc(Br)cc1	13µM	.	.	.
NCCNc1ccc([N+](=O)[O-])cc1	.	.	.	.
COc1ccc(C(=O)CCC(=O)N2CCN(c3cc(C)ccc3C)CC2)cc1	.	.	.	.
O=C(c1ccco1)n1nc(NCc2ccccc2)nc1NCc1ccccc1	.	9.9	37	.
Clc1ccc(CSc2nnc(Cn3cnc4ccccc43)o2)cc1	.	.	.	?
O=C(NCCc1c[nH]c2ccccc12)OCCCCOC(=O)NCCc1c[nH]c2ccccc12	10µM	/	/	?
CN(C)C(=S)Nc1ccc2ccccc2c1	.	.	.	.
CC(C)(C)NC(=O)CSc1nc(O)cc(=O)n1-c1ccccc1F	2.6µM	.	.	.
O=c1c2ccccc2nnn1Cc1ccccc1Cl	.	.	.	?
O=C(CSCCO)Nc1cccc([N+](=O)[O-])c1	.	.	.	.
Cc1nc2ccccc2c(=O)n1/N=C/c1ccccn1	.	27.8	.	.
O=C(CN(C(=O)Cn1nnc(-c2ccc(F)cc2)n1)c1cccc(F)c1)NC1CCCC1	?	.	.	?
COc1ccc(-c2csc(Nc3ccccc3)[n+]2Cc2ccccc2)cc1	.	38	55	13µM
CSCC[C@H](NC(=O)[C@H]1CC[C@H](CNC(=O)[C@@H](N)Cc2ccccc2)CC1)C(=O)O	.	.	.	.
CC(=O)NC(CC(=O)OCC(=O)c1c(N)n(CC(C)C)c(=O)n(C)c1=O)c1ccccc1 (stereo not drawn)	12µM	/	/	9.3µM
SMILES	Pf growth 48h	CHX counter	Shiga inhibitor	Pf growth 96h
CC(=O)SCC(Cc1ccccc1)C(=O)NCC(=O)OCc1ccccc1 (stereo not drawn)	/	.	.	/
COc1cc(/C=N/NC(=O)c2ccncc2)ccc1OC(=O)c1ccco1	.	.	.	?
CN(CC(=O)Nc1ccc(F)cc1Cl)Cc1cccs1	.	.	.	.
CCOC(=O)CNC(=O)c1ccc(Br)s1	.	.	.	.
Cc1cnc(C(=O)OC(C)C(=O)Nc2cccc3ccccc23)cn1 (stereo not drawn)	.	/	/	.
O=C(CN1CCOCC1)Nc1nc(-c2ccccc2)cs1	/	.	.	.
CC(=O)N/C(N)=N/c1nc2cc(C)ccc2o1	.	37	63	.
COc1ccc(/C=C2\SC(=S)N(CCC(=O)NC3CCCC3)C2=O)cc1OC	.	.	.	?
Cc1cc(OCC(=O)N2C[C@H]3C[C@@H](C2)c2cccc(=O)n2C3)c2c(C)c(C)c(=O)oc2c1	.	.	.	.
CCOP(=S)(OCC)N1CCOCCOCCN(P(=S)(OCC)OCC)CCOCCOCC1	6.6µM	.	.	?
Cc1nn(Cc2ccc(Cl)cc2Cl)c(C)c1NC(=O)CCl	0.59µM	.	.	10µM
Cc1cc(N/C(=N/S(=O)(=O)c2cc(F)ccc2F)c2ccccc2)n(-c2ccccc2)n1	?	14.7	.	.
CCOc1ccc(-n2c(-c3ccoc3)nc3ccccc3c2=O)cc1	/	.	.	?
Cc1c(Cl)c([N+](=O)[O-])nn1CC(=O)NC(C)C1CC2CCC1C2 (stereo not drawn)	.	.	.	/
CC(C)c1ccc(OCC(=O)NC2CC(C)(C)NC(C)(C)C2)c(Br)c1	?	.	.	.
O=C(NC(=S)Nc1ccc(Cc2ccncc2)cc1)c1ccc(F)cc1	?	18	.	.
CC(=O)Nc1ccc(S(=O)(=O)Nc2cccc(C(=O)Nc3ccccc3C(=O)O)c2)cc1	.	.	.	.
O=S(=O)(c1ccccc1)N1C2CCC1CC(O)(c1cccnc1)C2 (stereo not drawn)	.	.	.	2.3µM
C=CCOc1ccc(/C=N/Nc2ccccn2)cc1OC	.	57	101	.
CCN(CC)c1ccc(NC(=O)C2=CCN(S(=O)(=O)c3ccc(F)cc3)CC2)c(C)c1	.	.	.	.
CCCC(c1nnnn1C1CCCCC1)N1CCN(C(=O)c2ccco2)CC1 (stereo not drawn)	3.7µM	.	.	.
COCCC1CCCCN1C(=O)c1ccc2nc(Cc3ccccc3F)oc2c1 (stereo not drawn)	?	61	97	.
CSc1ccccc1OCc1cc(C(=O)N(C)Cc2ccc3nsnc3c2)no1	.	52	100	.
O=c1c2cc(NC(=S)N3CCCCCC3)ccc2nc2n1CCCCC2	.	.	.	.
CC(=O)NC(=O)c1cnn(-c2ccccc2)c1N	.	.	.	.
SMILES	Pf growth 48h	CHX counter	Shiga inhibitor	Pf growth 96h
CCOc1ccc(Cn2c(=O)sc3ccccc32)cc1	.	.	.	?
COc1ccc(OC)c(CN2CCSCC2)c1	?	.	.	.
Cc1cccc(NC(=O)CSc2nsc(SCC(=O)Nc3cccc(C)c3)c2C#N)c1	.	12	.	.
COc1ccc(OCc2cc(C(=O)NCCCc3ccccc3)no2)c(Cl)c1	?	.	.	9.28µM
COC(=O)c1ccc(-c2nc3ccc(C)cc3o2)cc1	/	76.2	154.0	?
O=C1CCC/C(=N/Nc2ccc(Cl)cc2)C1	?	29	67	12µM
CN(CC(=O)NCc1ccccn1)S(=O)(=O)c1ccc(F)cc1	.	.	.	14.7µM
COc1cccc(/C=N/n2c(-c3ccco3)nc3ccccc3c2=O)c1OC	.	.	.	.
COc1ccccc1N1CCN(CC(O)COc2ccc(S(=O)(=O)N3CCOCC3)cc2)CC1 (stereo not drawn)	/	.	.	8.3µM
O=C(CCCc1ccccc1)NCCCc1ccccc1	.	.	.	.
CN(Cc1ccccn1)C(=O)C1CCC(=O)N(Cc2cccc(C(F)(F)F)c2)C1 (stereo not drawn)	.	.	.	?
CCOC(=O)N1CCC(NC(=O)c2ccc(CS(=O)c3cccc(Cl)c3)o2)CC1 (stereo not drawn)	.	.	.	9.3µM
COC(=O)c1sc(NC(=O)c2ccco2)nc1C	.	.	.	.
Cc1cc(C)cc(C(=O)Nc2cccc(NC(=O)c3ccco3)c2)c1	?	21	.	.
O=c1[nH]c(C2CCN(S(=O)(=O)c3ccccc3C(F)(F)F)CC2)nc2c1nnn2Cc1ccccc1	5.9µM	.	.	2.6µM
O=C(NNC(=O)C(c1ccccc1)c1ccccc1)c1ccccn1	3.7µM	.	.	2.62µM
COc1ccc(CCNC(=O)CCCCCNc2nc(=S)[nH]c3ccccc23)cc1OC	?	.	.	10.4µM

Screens from PubChem.
